Screens deposited in PubChem BioAssay by National Center for Advancing Translational Sciences (NCATS).
Compounds with a hit are over-represented: about 7.3% of the library has one in this group of screens.
KinaseGlo FLuc: blocks Kinase-Glo luciferase, a counter-screen artifact; 0.28% of 200,000 active; Kinase-Glo luciferase, ATP luminescence, 8 min; Potency, µM (doses to about 38.3 µM), for inactives: top-dose activity change, negative = inhibition, hits mostly inhibitors; note: % is set by controls: 0 for no effect and ±100 for the full control effect; nearly all actives have a fitted effect of over 60% in size
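Inhibition of Kinase-Glo luciferase light generation was assessed at 10 uM ATP in pH 7.2 imidazole buffer, with luminescence measured after eight minutes at ambient temperature.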
FLuc modulator: inhibits or activates purified firefly luciferase, miR-21 counter-screen. P08659. purified FLuc, Km substrates, luminescence inhibition. Potency, µM (doses to about 57.5 µM), for inactives: at the top dose activity change, negative = inhibition, most hits filed as inhibitors. 6.9% of 360,000 active. AID 588342;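 note: plate controls were vehicle for no effect and reference inhibitor for full effect; nearly all actives have a fitted effect of over 55% in size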
Target sequence (P08659 whole entry, looked up): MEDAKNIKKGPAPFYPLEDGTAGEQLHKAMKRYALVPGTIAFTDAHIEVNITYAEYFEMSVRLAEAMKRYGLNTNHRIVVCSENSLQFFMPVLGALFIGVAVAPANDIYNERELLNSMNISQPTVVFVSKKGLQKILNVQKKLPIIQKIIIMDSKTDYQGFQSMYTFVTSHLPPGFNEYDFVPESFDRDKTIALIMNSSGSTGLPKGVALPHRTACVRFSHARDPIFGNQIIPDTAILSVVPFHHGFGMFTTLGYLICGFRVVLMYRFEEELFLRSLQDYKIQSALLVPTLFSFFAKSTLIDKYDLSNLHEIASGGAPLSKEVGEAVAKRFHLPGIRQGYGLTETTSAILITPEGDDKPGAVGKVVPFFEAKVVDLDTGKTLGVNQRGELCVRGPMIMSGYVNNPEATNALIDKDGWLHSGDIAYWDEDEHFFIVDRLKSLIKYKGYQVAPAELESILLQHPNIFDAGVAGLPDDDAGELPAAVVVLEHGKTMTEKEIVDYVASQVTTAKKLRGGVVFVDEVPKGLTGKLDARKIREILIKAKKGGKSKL
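Purified P. pyralis luciferase, 10 nM final, with Km-level 10 uM D-luciferin and 10 uM ATP in 50 mM Tris acetate pH 7.5, 10 mM Mg acetate, 0.01% Tween-20, 0.05% BSA; 6-point qHTS titration about 60 µM downward; luminescence read.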
SMN2 splice up: increases expression of the SMN2 splice variant; 2.8% of 210,000 active; Potency, µM (highest dose often 46.1 µM), inactives show at the highest dose activity change, positive = activation, most hits filed as activators; HEK293 SMN2-luciferase splicing reporter, luminescence, 30-36 h; note: % of control where 0% means no effect; nearly all actives have a fitted effect of over 55% in size
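HEK293 cells carry an SMN2 minigene-luciferase reporter in which exon 7 inclusion puts luciferase in frame. Cells were seeded at 2000 cells/well, attached for 10-12 hours, then exposed to compounds for 30-36 hours at 37C before ONE-Glo luminescence.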
NPC1 prom act: activators of NPC1 promoter. Huh7 NPC1 promoter luciferase reporter, 24 h. Potency, µM (series often up to 9.22 µM), for the others: top-dose activation, hits mostly activators. 2.4% of 320,000 active. AID 485313; note: % of control where 0% means no effect; nearly all actives have a fitted effect of over 60% in size
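Huh7 cells stably carrying NPC1 promoter–luciferase, plated in Opti-MEM with 10% FBS for 2 h, were exposed to compound in DMSO for 24 h at 37 °C; luciferase reagent was added for 10 min and luminescence read.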
Rab9 promoter act: Rab9 promoter activation; 2.8% of 320,000 active; Huh7 Rab9 promoter-luciferase reporter, luminescence, 24 h; AID 485297; Potency, µM (titrated, usually from 9.22 µM), for the others: at the highest dose activation, negative = inhibition, usual class: activators; note: % of control where 0% means no effect; nearly all actives have a fitted effect of over 60% in size
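Cell-based reporter: Huh7 stable for Rab9 promoter-driven luciferase, plated in reduced-serum medium with 10% FBS at 1500 cells/well, compound-treated 24 h at 37 °C, luminescence read after 10 min reagent.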
Numbers without * were called inactive; ? = inconclusive; · = no result shown; [ ] = another dose, or the depositor's remark. Calls come from the whole dose curve; as a rule, active = well fitted curve in the direction sought with a large enough effect; inconclusive = small, poorly fitted or top-dose-only effect, or another doubt; inactive = no such curve, though single readings can be large; an effect the other way counts as inactive or inconclusive. Potency is the fitted concentration of half-maximal effect.

SMILES | KinaseGlo FLuc | FLuc modulator | SMN2 splice up | NPC1 prom act | Rab9 promoter act
NC(=S)N/N=C/c1ccc(-c2ccccc2)o1 | -3% | ? | -13% | 11% | 5%
O=C(NNS(=O)(=O)c1ccc2ccccc2c1)c1cccs1 | -1% | 0% | 3% | -1% | -5%
COc1ccc(C(=O)N2c3ccccc3C(=O)OC2c2ccc3c(c2)OCO3)cc1 (centres undefined) | -3% | 19µM* | 13µM* | ? | ?
COc1cccc(NC(=O)Nc2cc(-c3cn4cccnc4n3)ccc2OC)c1 | · | 1.3µM* | 8.9µM* | · | ·
S=c1nc(C2COc3ccccc3O2)[nH][nH]1 (centres undefined) | -2% | -16% | 0% | 0% | -2%
COc1ccc(OC)c(N=c2ssnc2Cl)c1 | -2% | 15µM* | -4% | -5% | 1%
Cc1onc2c(=O)n(-c3ccccc3)nc(-c3ccccc3)c12 | · | 0% | · | -1% | -6%
CC(=O)Nc1ccc(S(=O)(=O)NC2(C(F)(F)F)C(=O)Nc3c2c(=O)[nH]c(=O)n3-c2ccc(C)cc2)cc1 (centres undefined) | · | -14% | -3% | · | ·
O=C(CCN1C(=O)/C(=C\C=C\c2ccccc2)SC1=S)Nc1ccc(C(=O)O)cc1 | · | 0.95µM* | · | ? | 29%
CCOc1cc(C#N)c(NC(=O)c2cccc(S(=O)(=O)N3CCOCC3)c2)cc1OCC | · | -7% | -20% | · | ·
Fc1ccccc1-c1nc(-c2ccncc2)no1 | · | 8.5µM* | · | 1.8µM* | 1.8µM*
Cc1ccn2cc(-c3cc4ccccc4oc3=O)nc2c1 | 10µM* | 0.43µM* | · | 0.32µM* | 0.28µM*
COc1cccc(C(=O)Nc2nc(-c3ccc(Br)cc3)ns2)c1 | · | -13% | · | · | ·
NC(=O)[C@H]1CC2(CC(c3cccc(NC(=O)COc4ccc(Cl)cc4)c3)=NO2)CN1C(=O)Cc1ccc([N+](=O)[O-])cc1 (some centres undefined) | · | 9.5µM* | · | -35% | -34%
COC(=O)c1sccc1S(=O)(=O)N1CCN(c2ccc(C)cc2C)CC1 | · | 3% | · | · | ·
CCCc1noc(-c2cccc([N+](=O)[O-])c2)n1 | 1% | -8% | -5% | -3% | -4%
C/C(=N/N1CCN(c2ccccn2)CC1)c1cccc([N+](=O)[O-])c1 | 0% | -8% | -13%[1.84 µM] | 7% | 2%
CCc1ccccc1-n1nnc(-c2ccccc2)n1 | · | 2% | · | 5% | 8%
COc1ccc2nc(SCC(=O)N3CCCCC3)c(C#N)cc2c1 | -1% | -2% | · | -2% | -3%
CCCn1nnc(NC(=O)c2ccc(-c3ccccc3)cc2)n1 | 10% | 9.5µM* | ? | 2.5µM* | 2.5µM*
C=CCn1c(NCc2ccc3c(c2)OCO3)nc2ccccc21 | -5% | 15µM* | -3% | 14% | 24%
O=C(Nc1ccccc1)OCCOc1ccccc1 | -1% | 11µM* | ? | 4µM* | 0.89µM*
CCOC(=O)Nc1nnc(-c2ccccc2OC)s1 | 1% | ? | ? | 17% | ?
Fc1ccc(COc2ccc(C(=S)N3CCCC3)cc2)cc1 | · | 21µM* | · | 2.2µM* | 1.3µM*
CSc1cccc(NC(=O)C2CCCN(S(=O)(=O)c3ccc4c(c3)CCCN4C(C)=O)C2)c1 (centres undefined) | · | -9% | · | · | ·
SMILES | KinaseGlo FLuc | FLuc modulator | SMN2 splice up | NPC1 prom act | Rab9 promoter act
O=C(OCc1ccc(F)cc1)c1cc(=O)c2ccccc2o1 | · | 15µM* | · | -4% | 1%
COc1cccc(C2CC(=O)Nc3cc(OC)c(OC)c(OC)c32)c1OC(C)C (centres undefined) | · | 0% | 18µM* | · | ·
C=CCSc1nnc(-c2ccccc2N=Cc2c(C)[nH]n(-c3ccccc3)c2=O)c(=O)[nH]1 | -1% | ? | -2% | 6% | -4%
CCOc1ccc(NC(=O)CCn2cccn2)cc1 | · | -6% | · | · | ·
CC(=O)NC1C(OC2OC(CC(O)C3OC([N+]4=CCC(=O)NC4=O)C(O)C3O)C(O)C(O)C2NC(=O)/C=C/CCCCCCCCC(C)C)OC(CO)C(O)C1O (centres undefined) | · | · | -33% | · | ·
Cc1ccc(S(=O)(=O)N2CCOCC2)cc1NC(=O)COC(=O)CNC(=O)c1ccc(C(C)(C)C)cc1 | -5% | 0.95µM* | ? | -2% | -2%
CCOC(=O)c1scc(-c2ccc(C)cc2)c1S(=O)(=O)Nc1ccc(OC)c(Cl)c1 | · | -10% | · | · | ·
O=C(Nc1nn[nH]n1)c1cccc(Oc2ccccc2)c1 | 0% | -1% | -2% | 1% | -7%
COc1cccc(C(=O)Nc2ccc3c(c2)C(=O)N(CC2CCCO2)C3=O)c1 (centres undefined) | · | 9.5µM* | · | 23% | 25%
CCc1ccc(NC(=S)N2CCCCCCC2)cc1 | 1% | 4.8µM* | 16µM* | ? | ?
CC(C)n1cnc2cc(NCc3ccco3)ccc21 | -1% | 17µM* | ? | ? | ?
Cc1ccc(-n2c(C)cc(/C=N/NC(N)=S)c2C)cc1 | -2% | ? | -8% | 0% | 1%
Cc1cc(SCc2ccc(Cl)cc2Cl)nc(=O)[nH]1 | · | 5% | · | -12% | -7%
O=C(NCCO)c1cccc(Cl)c1 | -3% | 4% | -2% | ? | 0.0063µM*
Cc1ccc(NC(=O)c2cnccn2)cc1C | · | 11µM* | · | 3.2µM* | 3.2µM*
CCOc1ccc(NC(=O)CSc2nc3ccccc3c(=O)n2CCC(=O)NC2CCCCC2)cc1 | · | -4% | · | · | ·
COc1cc(C(=O)N2CCN(C(=O)c3cc(-c4ccc(Br)cc4)n[nH]3)CC2)cc(OC)c1OC | · | 11µM* | · | 1% | 2%
O=C(O)c1cc(NN=C2CCN(Cc3ccccc3)CC2)ccc1Cl | · | ? | · | 4µM* | 2.8µM*
O=C(c1cc2cc(Br)ccc2o1)N1CCOCC1 | 1% | 21µM* | · | 13% | ?
COC(=O)c1sc(NC(=O)CSc2nnnn2C)nc1C | · | 17µM* | · | 2.2µM* | 2µM*
CN(C)CCCO[C@H]1[C@@H]2OC(C)(C)O[C@@H]2O[C@@H]1[C@H](O)CO | 0%[17.1 µM] | · | -6%[20.6 µM] | · | ·
Cc1ccc(C(=O)N(CC(C)C)c2nc3ccccc3s2)o1 | · | ? | · | 8% | 12%
CC(C)c1ccc(NC(=O)c2cccc(NC3=NC4CS(=O)(=O)CC4S3)c2)cc1 (centres undefined) | · | 6µM* | · | 20% | 3%
Cc1ccc(-n2cc(CN3CCNC(=O)CC3)c(-c3cccc(C)c3)n2)cc1 | -1% | ? | · | -7% | -13%
COc1ccc(-c2cc(C(F)(F)F)nc(SCCC(=O)Nc3cccc(O)c3)n2)cc1 | · | -3% | -17% | · | ·
SMILES | KinaseGlo FLuc | FLuc modulator | SMN2 splice up | NPC1 prom act | Rab9 promoter act
Cn1c(=O)c(C(=O)Nc2cnccn2)c(O)c2ccccc21 | 4% | 2% | 13µM* | 13% | ?
Cn1c(CCc2ccc(N)cc2)nc2ccccc21 | -16% | 12µM* | 11µM* | 3.2µM* | 1.6µM*
Cc1ccc(-n2nc(CO)c(C(=O)NCCCc3ccccc3)n2)cc1 | · | -6% | -11% | · | ·
C/C(=N/NC(=O)c1ccccn1)c1ccco1 | 7.1µM* | 5.4µM* | ? | 0.89µM* | 0.5µM*
COc1cc(Cl)c(NC(=O)c2cc(S(=O)(=O)N3CCCCC3)c[nH]2)c(OC)c1 | · | -9% | · | · | ·
O=C(N/N=C/c1cccnc1)c1ccc2c(c1)OCO2 | · | 8.5µM* | · | ? | ?
COc1cccc(NC(=O)Nc2cccs2)c1 | -8% | 24µM* | ? | 19% | ?
